Source: PubChem
HEK293 tox – qHTS of GLP-1 Receptor Inverse Agonists: Cytotox Screen. Potency, µM (top dose mostly 38.3 µM), for inactives: at the highest dose activity change, negative = inhibition, usual class: inhibitors. HEK293 cAMP-luciferase reporter cells, luminescence, 24 h. 0.13% of 410,000 active;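 further: loss of luciferase light is scored as toxicity; potency means the concentration at half of the fitted maximal effect; on the % scale 0 is the no-effect control and ±100 the full control effect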
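Seeding density was 200 cells/uL; after overnight-length (12 h) culture, 23 nL compounds went on for 24 h at 37 °C. Readout used a luciferase detection reagent, luminescence taken after 12 min at room temperature.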
LDHA block – qHTS assay for inhibitors of human lactate dehydrogenase. L-lactate dehydrogenase A chain (Homo sapiens), P00338. purified LDHA, NADH/diaphorase-resazurin fluorescence; hits give low values. activity change, % (values are at about 110 or 230 µM). 0.15% of 480,000 active; in the data active means activity change below about -30%; inconclusive means mostly about -25% to -30%;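 further: plate controls were DMSO wells for no effect and wells without enzyme for full effect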
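Human LDH5 at 2 nM final in Tris HCl pH 7.4 with 0.06 mM NADH and 0.2 mM pyruvate, reacted 5 minutes at room temperature. Remaining NADH coupled via diaphorase/resazurin; resorufin fluorescence read at 0 and 20 minutes, normalized to enzyme-free and DMSO wells.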
GLP-1R inv ag – qHTS of GLP-1 Receptor Inverse Agonists (Inhibition Mode); Glucagon-like peptide 1 receptor (Homo sapiens), P43220; HEK293 GLP-1R CRE-luciferase, luminescence, 24 h; GLP-1R form is constitutively active; Potency, µM (series often up to 38.3 µM), for the others: at the highest dose activity change, negative = inhibition, hits mostly inhibitors; 1.6% of 410,000 active; AID 624417, 2012; further: potency means the concentration at half of the fitted maximal effect; on the % scale 0 is the no-effect control and ±100 the full control effect; nearly all actives have a fitted effect of over 55% in size
Target sequence (P43220 whole entry, looked up): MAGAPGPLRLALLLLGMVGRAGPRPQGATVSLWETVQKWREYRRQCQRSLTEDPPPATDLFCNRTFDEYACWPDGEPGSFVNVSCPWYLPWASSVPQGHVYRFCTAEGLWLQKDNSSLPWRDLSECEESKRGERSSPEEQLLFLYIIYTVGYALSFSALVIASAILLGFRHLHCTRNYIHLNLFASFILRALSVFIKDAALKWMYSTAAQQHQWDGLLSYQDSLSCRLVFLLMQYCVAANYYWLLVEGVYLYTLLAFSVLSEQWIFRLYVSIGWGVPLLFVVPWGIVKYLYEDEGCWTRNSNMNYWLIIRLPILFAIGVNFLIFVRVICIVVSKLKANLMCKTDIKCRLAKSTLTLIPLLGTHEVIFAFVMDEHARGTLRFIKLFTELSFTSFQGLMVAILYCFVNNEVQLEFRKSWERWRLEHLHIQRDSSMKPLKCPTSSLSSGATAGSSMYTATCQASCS
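Readout was luciferase luminescence, measured 12 min after detection reagent at room temperature. Beforehand, GLP-1R reporter HEK293 cells had sat 12 h, then received compounds for 24 hr at 37 deg C.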
GLP-1R agonist – qHTS of GLP-1 Receptor Agonists. HEK293 GLP-1R CRE-luciferase, luminescence, 4-6 h; cells express a hypersensitive GLP-1R form. AID 624172, 2012. Potency, µM (highest dose often 45.6 µM), for the others: at the highest dose activation, most hits filed as activators. 0.007% of 380,000 active; further: potency means the concentration at half of the fitted maximal effect; % of control where 0% means no effect
p53 reactivation – qHTS assay for re-activators of p53 using a Luc reporter. H1299 p53-A138V BP100-luciferase reporter, luminescence, 24 h. Potency, µM (series often up to 92.2 µM), for inactives: at the top dose activity change, positive = activation, most hits filed as activators. 0.063% of 320,000 active; further: potency means the concentration at half of the fitted maximal effect; % of control where 0% means no effect; nearly all actives have a fitted effect of over 45% in size
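H1299 (p53-null), stable ts p53-A138V + BP100-Luc; 1000 cells/well, Opti-MEM/10% FBS; cpd 4 pt, 1:5; 24 h, 37 deg C, 5% CO2; detection reagent 10 min RT; luminescence.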
ClpP mod – qHTS Assay for Activators of ClpP. ATP-dependent Clp protease proteolytic subunit (Bacillus subtilis (strain 168)), P80244. purified B. subtilis ClpP, FRET peptide cleavage, 20 min. Potency, µM (highest dose often 57.5 µM), for inactives: at the highest dose activity change, negative = active. 1.9% of 340,000 active. AID 651965, 2013; active means well fitted falling curve with a large enough effect; inconclusive means small, poorly fitted or top-dose-only effect; inactive means no such curve, though single readings can be large or run the other way; further: potency means the concentration at half of the fitted maximal effect; the source files actives as falling curves though it sought activators and does not explain the sign; nearly all actives have a fitted effect of over 65% in size
Target sequence (P80244 whole entry, looked up): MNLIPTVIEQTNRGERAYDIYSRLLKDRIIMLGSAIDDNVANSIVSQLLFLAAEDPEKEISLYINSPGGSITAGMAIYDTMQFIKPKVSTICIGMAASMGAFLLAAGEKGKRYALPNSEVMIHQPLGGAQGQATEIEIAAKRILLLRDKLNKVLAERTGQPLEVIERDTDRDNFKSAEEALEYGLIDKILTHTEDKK
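Purified B. subtilis ClpP, 10 microg/mL final in Tris/HCl pH8 with KCl, BSA, glycerol and Tween-20, cleaved an Abz/nitrotyrosine-quenched decapeptide. Fluorescence (ex 320, em 430) was read at 0 and 20 min at room temperature. Delta was normalized to 5.8 microM ADEP and DMSO/no-enzyme controls.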
An asterisk follows results filed as active; [ ] = another dose, or the depositor's remark. Only some compounds are listed: those with a hit (about 2.9% of all), similar ones and a draw of the others. Unless noted, the call rests on the fitted dose curve; in most records, active means well fitted curve in the direction sought with a large enough effect; inconclusive means small, poorly fitted or top-dose-only effect, or another doubt; inactive means no such curve, though single readings can be large; an effect the other way counts as inactive or inconclusive.

`CC1CCN(S(=O)(=O)c2ccc3c(c2)C(=NO)c2cc(S(=O)(=O)N4CCC(C)CC4)ccc2-3)CC1` gave HEK293 tox inconclusive, LDHA block -6, GLP-1R inv ag inconclusive, GLP-1R agonist 0%, p53 reactivation -6% and ClpP mod -28%.
CCOC(=O)c1ccc(N2CCN(c3cc(Cl)ccc3C)CC2)c(NC(=O)Nc2cccc(OC)c2)c1 was read as HEK293 tox 1%, LDHA block 1, GLP-1R inv ag -8% and ClpP mod 4%.
Screening CCn1cc2nc(SCc3ccc(F)cc3)n(CCc3ccccc3)c(=O)c2n1 returned HEK293 tox 1%, LDHA block 0, GLP-1R inv ag 7.9µM* and ClpP mod -3%.
Cc1ccc(NC(=O)c2c(NC(=O)Cc3ccccc3)sc3c2CCCC3)cc1 was read as HEK293 tox 7%, LDHA block -10, GLP-1R inv ag 12% and ClpP mod 22µM*.
Cc1ccc(C)c(-n2nc(C)cc2NC(=O)CN(C)Cc2ccccc2)c1 was read as LDHA block 2.
Screening COc1ccc(NC(=O)Cn2nc(C(=O)O)c3ccccc3c2=O)cc1S(=O)(=O)N1CCCCC1 returned HEK293 tox -3%, LDHA block -10, GLP-1R inv ag 3%, GLP-1R agonist 12% and p53 reactivation 2%.
CC(=O)Nc1ccc(NC(=O)COc2ccc3ccc(=O)oc3c2)cc1 was read as LDHA block 7.
`CCCOc1ccc(/C=N/Nc2cccc([N+](=O)[O-])c2)c(O)c1` gave HEK293 tox inconclusive, LDHA block -2, GLP-1R inv ag 4.5µM*, GLP-1R agonist 3%, p53 reactivation inconclusive and ClpP mod 2%.
`CCNC(=S)Nc1scc(-c2ccccc2)c1C(=O)OCC` gave HEK293 tox 10µM*, LDHA block 8, GLP-1R inv ag inconclusive, GLP-1R agonist 0%, p53 reactivation -1% and ClpP mod 0%.
CCCCC[C@@H]1C=C(C(=O)O)[C@H](c2ccc(OC)c(OC)c2)N1S(=O)(=O)c1ccc(C)cc1 was read as HEK293 tox 3%, LDHA block -3, GLP-1R inv ag 4%, GLP-1R agonist -3%, p53 reactivation -5% and ClpP mod -3%.
Screening Cc1ccc(C(NC(=O)c2cc(F)ccc2F)C2CC2)cc1 (configuration not stated) returned LDHA block 1.
`Cc1ccccc1NC(=O)CC1(C(=O)O)CCCCC1` gave LDHA block 4.
`CCOC(=O)NC(=S)Nc1cccc(NC(=S)NC(=O)OCC)c1` gave HEK293 tox -2%, LDHA block -5, GLP-1R inv ag -6%, GLP-1R agonist 10% and p53 reactivation 0%.
CN(C)C(=O)Nc1ccc2c(c1)CCC2 was read as LDHA block 0.
Screening CC1=CC2=NC(=O)CC(C)(C(=O)N(CC(=O)NC(C)(C)C)C3CCCC3)N2C=C1 (configuration not stated) returned HEK293 tox 5%, LDHA block -7, GLP-1R inv ag 27%, GLP-1R agonist -12%, p53 reactivation 1% and ClpP mod 32µM*.
For O=C1c2cccc(OCC(=O)N3N=C(c4cccs4)CC3c3ccc(F)cc3)c2CCN1Cc1cccnc1 (configuration not stated) the results were HEK293 tox -28%, LDHA block -4, GLP-1R inv ag inconclusive, GLP-1R agonist 6%, p53 reactivation -6% and ClpP mod 28µM*.
`C(=N\N1CCN(C(c2ccccc2)c2ccccc2)CC1)/c1ccc2c(c1)OCO2` gave HEK293 tox 16%, LDHA block -7, GLP-1R inv ag -16%, GLP-1R agonist -20%, p53 reactivation 0% and ClpP mod 1%.
Screening CC(C)Cn1c(=O)c2sccc2n(CC(=O)NCC2CCCO2)c1=O (configuration not stated) returned LDHA block -3.
Screening CC(NC(=O)c1ccc(F)cc1)c1ccc2c(c1)CCCC2 (configuration not stated) returned HEK293 tox 1%, LDHA block 0, GLP-1R inv ag 10µM*, GLP-1R agonist 1%, p53 reactivation -13% and ClpP mod inconclusive.
For Cc1ccccc1Cc1c(C)nc2c(C(=O)NCc3ccco3)cnn2c1C the results were HEK293 tox -2%, LDHA block -2, GLP-1R inv ag -17%, GLP-1R agonist -2%, p53 reactivation -19% and ClpP mod 32µM*.
`N#Cc1ncc(-c2ccc3c(c2)OCCOCCOCCOCCO3)nc1C#N` gave HEK293 tox inconclusive, LDHA block -7, GLP-1R inv ag 59%, GLP-1R agonist -4%, p53 reactivation 26% and ClpP mod 2%.
Screening O=[N+]([O-])c1cccc(NNS(=O)(=O)c2ccccc2F)c1 returned HEK293 tox -6%, LDHA block 34, GLP-1R inv ag 6.3µM*, GLP-1R agonist -1% and p53 reactivation 6%.
Screening O=C(CN1CCCC1)Nc1c2c(nc3ccccc13)N(Cc1ccccc1)CC2 returned HEK293 tox -27%, LDHA block inconclusive, GLP-1R inv ag inconclusive, GLP-1R agonist 14%, p53 reactivation -5% and ClpP mod 14µM*.
`O=C(COc1ccc(/C=N/NC(=O)c2cc3ccccc3o2)cc1Cl)Nc1ccccc1` gave HEK293 tox inconclusive, LDHA block -11, GLP-1R inv ag 4.5µM*, GLP-1R agonist -1%, p53 reactivation 7% and ClpP mod 9%.
Screening N#Cc1c(N)c(C#N)c(-c2ccc3c(c2)OCO3)c2c1CCCC2 returned HEK293 tox -1%, LDHA block -4, GLP-1R inv ag 24%, GLP-1R agonist -1%, p53 reactivation -4% and ClpP mod 32µM*.
